# Source: PubChem (several laboratories)
# This is a sample that favours compounds with a hit; in the whole collection about 4.7% have one here.
# Pemphigus Ab inh: inhibitors of pemphigus antibody binding to DSG3, primary screen, biochemical, bead-based, flow cytometry, scFv-GFP; Desmoglein-3 (Homo sapiens), P32926; DSG3-coupled beads, scFv-anti-DSG3-GFP binding; hits give low values; binding (percent of control), % at 10 µM; 310,000 tested, 0.48% active; AID 588358, 2011;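 active means binding more than 3 SD below its plate's average and above zero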;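 further: hits lower antibody fragment binding to DSG3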
# ADAM17 inh: ADAM17 inhibitors, primary screen, biochemical, QFRET; Disintegrin and metalloproteinase domain-containing protein 17 (Homo sapiens), P78536; recombinant ADAM17, EDANS/DABCYL FRET peptide cleavage; inhibition, % at 6.95 µM; 370,000 tested, 0.83% active; AID 720648, 2013;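 active means inhibition above the mean of compounds lying between control limits plus 3 SD, set per campaign, cut at about 8.5% in these data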;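 further: 0% = DMSO-only wells as the low control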
# MPTP inh: mitochondrial permeability transition pore inhibitors, primary screen, biochemical, isolated mouse mitochondria, absorbance | Ca2+ swelling absorbance, 30 min | inhibition, % at 10 µM | 360,000 tested, 1.4% active;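 active means inhibition of 50% or more, scaled per plate between neutral and stimulator controls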;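 further: 0% = DMSO wells given calcium and 100% = 1 mM EGTA wells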
# KLK7 zymogen act: proKLK7 zymogen activators, primary screen, biochemical, fluorescence intensity; purified proKLK7, EDANS-DABCYL substrate fluorescence; 100% is mature enzyme control, 0% vehicle; activation, % at 7 µM; 370,000 tested, 0.9% active; AID 652039, 2013;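 active means activation above the mean of all tested compounds plus 3 SD, computed per campaign excluding outliers beyond control limits, cut at about 13% in these data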
# ADAM10 inh: human ADAM10 inhibitors, primary screen, biochemical, QFRET, HTS | Disintegrin and metalloproteinase domain-containing protein 10 (Homo sapiens), O14672 | recombinant ADAM10, EDANS/DABCYL FRET peptide cleavage, 3 h | inhibition, % at 7 µM | 370,000 tested, 0.62% active;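 active means inhibition above a per-campaign cutoff equal to the mean of compounds falling between control-based bounds plus 3 SD, cut at about 20% in these data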;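 further: 0% = DMSO wells while the 100% control is not disclosed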
# Target sequence (O14672 214-748 limits assumed): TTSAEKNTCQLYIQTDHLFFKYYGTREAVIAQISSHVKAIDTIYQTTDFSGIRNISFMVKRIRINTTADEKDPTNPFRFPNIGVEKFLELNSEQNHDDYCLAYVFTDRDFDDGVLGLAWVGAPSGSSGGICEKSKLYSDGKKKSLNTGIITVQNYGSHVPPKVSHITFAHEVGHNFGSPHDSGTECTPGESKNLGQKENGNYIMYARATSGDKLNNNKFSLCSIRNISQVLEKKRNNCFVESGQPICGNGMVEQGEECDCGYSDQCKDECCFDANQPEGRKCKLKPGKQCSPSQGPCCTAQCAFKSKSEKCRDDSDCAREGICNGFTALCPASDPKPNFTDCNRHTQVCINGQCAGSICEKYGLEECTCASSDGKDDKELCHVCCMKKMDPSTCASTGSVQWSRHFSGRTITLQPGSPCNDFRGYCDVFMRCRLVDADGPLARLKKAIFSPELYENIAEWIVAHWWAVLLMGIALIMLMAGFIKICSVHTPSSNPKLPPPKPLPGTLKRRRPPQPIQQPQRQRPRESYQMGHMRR
# rCAG binder: binders of r(CAG) RNA repeats, primary screen, biochemical, fluorescence. 370,000 tested, 1.3% active. inhibition, % at 3 µM. r(CAG) RNA repeat, TO-PRO-1 dye displacement fluorescence;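 active means inhibition above the plate cutoff, the mean of all test compounds on that plate plus 3 SD, cut at about 35% in these data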;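 further: 0% = DMSO alone and 100% = 100 µM mitoxantrone as full dye displacement; higher means more dye released from RNA so lower well fluorescence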
# rCAG binder conf: small molecules binding CAG repeat RNA – biochemical, fluorescence, confirmation; r(CAG) RNA repeat, TO-PRO-1 dye displacement fluorescence; shares compounds with rCAG binder; 4,300 tested, 70% active; inhibition, % at 3 µM;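 active means inhibition above a per-plate cutoff, the mean inhibition of sample wells plus 3 SD, cut at about 35% in these data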;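 further: loss of TO-PRO-1 fluorescence as compound displaces dye from 1x1 AA loop RNA; 0% = DMSO only wells and 100% = 100 µM mitoxantrone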
# DNA CAG counter: displacement of TO-PRO-1 from CAG DNA duplex, counter-screen for rCAG RNA repeat binder project, biochemical, fluorescence, TO-PRO-1 dye, d(CAG) DNA oligo | d(CAG) DNA oligo TO-PRO-1 dye displacement | AID 652068, 2013 | 4,300 tested, 94% active | shares compounds with rCAG binder | inhibition, % at 3 µM;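 active means inhibition above its plate's cutoff, the mean test-well inhibition plus 3 SD, cut at about 4.8% in these data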;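 further: 0% = DNA dye mix with DMSO and 100% = 100 µM mitoxantrone; hits displace the dye from DNA and so lower well fluorescence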
# DNA CAG DR: inhibitors of DNA CAG/GTC TO-PRO-1 complex, dose response, counter-screen for rCAG RNA repeat binder project, biochemical, fluorescence, TO-PRO-1 dye; shares compounds with rCAG binder; DNA CAG/GTC duplex TO-PRO-1 dye displacement fluorescence; IC50, µM; 250 tested, 20% active; in the data active means IC50 below about 10 µM
# * = called active by the depositor; i = inactive; / = no result given.
SMILES,Pemphigus Ab inh,ADAM17 inh,MPTP inh,KLK7 zymogen act,ADAM10 inh,rCAG binder,rCAG binder conf,DNA CAG counter,others
O=C(c1cc2c(=O)n3ccccc3nc2s1)N1CCN(c2cccc(Cl)c2)CC1,104.4,-28.5,1.0,-0.9,-99.5,6.2,/,/,
COc1cccc(=O)c2c(C)n(CC(=O)c3ccccc3)c(C)c12,/,1.8,1.1,-0.3,-8.5,37.2*,32.6,17.4*,
CCOc1ccc2nc(S(=O)(=O)NC(=O)C3(C)CCN3C(=O)CCc3cccs3)sc2c1 (centres undefined),/,-1.8,2.3,-0.5,-15.3,38.4*,37.0*,9.9*,
Cc1ccc(/C=C/C(=O)Nc2ccc(S(=O)(=O)Nc3cc(C)nc(C)n3)cc2)cc1,94.2,-1.1,-1.8,0.3,1.1,24.0,/,/,
CCCCCCC(=O)Nc1nc(C)c(-c2csc(Nc3ccccc3OC)n2)s1,100.8,-5.4,1.3,-0.8,-4.6,24.6,/,/,
Cc1ccc2sc(NNC(=O)C3=COCCO3)nc2c1C,98.4,-5.2,-0.9,-1.6,-8.3,51.0*,14.3,5.8*,
CC(c1ccccc1)C(NC(=O)OCC1c2ccccc2-c2ccccc21)C(=O)O (centres undefined),107.0,0.1,-1.6,-0.3,17.2,46.0*,42.0*,8.9*,
COc1cccc(NC(=S)NC(C)c2ccc(OC)c(OC)c2)c1 (centres undefined),101.4,-2.8,1.4,0.3,-2.0,-0.6,/,/,
COc1ccc(/C=C2\SC(=O)N(CC(=O)NNC(=O)c3ccccc3O)C2=O)cc1OC,106.4,1.4,1.4,0.7,-60.0,50.5*,45.9*,15.7*,
O=C1CCC[C@H]2C[C@H](NCc3ccc(Cl)c(C(F)(F)F)c3)CC[C@]23CCCN13,/,0.4,/,/,3.6,/,/,/,
Fc1ccc(-c2nc3c(Cl)cc(C(F)(F)F)cn3c2Cc2cccc(Cl)c2)cc1,/,-6.4,11.0,-0.8,-7.9,38.0*,5.0,4.6*,
COc1ccc(/C=C/C(=O)NC(=S)Nc2ccc(S(=O)(=O)Nc3cc(C)on3)cc2)cc1,103.7,-1.7,0.8,0.6,1.5,23.9,/,/,
CCOc1ccc(-c2ccc(/C=C3/C(=N)N4C(C)=CSC4=NC3=O)o2)c([N+](=O)[O-])c1,94.3,-0.3,3.9,0.3,-5.1,48.6*,31.1,12.5*,
CCOc1ccc(S(=O)(=O)NNC(=O)c2cc3ccccc3o2)cc1,92.6,-0.6,3.3,-0.2,3.5,5.0,/,/,
COc1ccc(/C(=N\Nc2ccccc2C(=O)O)c2ccccc2)cc1,111.4,3.0,6.2,1.1,1.0,49.9*,42.6*,11.8*,
O=C(O)Cn1cc(/C=C2/NC(=O)N(c3ccc(Cl)cc3)C2=O)c2ccccc21,109.4,-2.3,0.5,1.0,-15.4,60.5*,62.0*,20.9*,
COCOc1ccc(-c2ncc(OC)nc2NC(=O)c2ccsc2)cc1,/,-3.1,-0.5,0.5,-5.9,0.1,/,/,
C[C@H](O)[C@@H]1CN2CCc3ccc(-c4ccc5c(c4)OCO5)cc3[C@@H]2C[C@@H]1N(C)Cc1ccccc1,/,-0.2,/,-0.5,-4.6,5.2,/,/,
CC(=O)Oc1cc2c3c(c1)/C(=C1/SC(=S)NC1=O)C(=O)N3C(C)(C)C=C2C,109.2,1.0,41.9,0.5,0.4,59.4*,91.8*,73.4*,
Cc1ccc(-c2csc3nc(SCC(=O)Nc4ccc(Cl)c(C(=O)O)c4)[nH]c(=O)c23)cc1,95.3,0.1,0.2,-0.6,7.5,80.6*,55.1*,20.2*,
COc1cccc(C(O)c2nc(-c3cnn(C)c3)cs2)c1 (centres undefined),/,-2.1,-0.5,-0.2,-1.9,0.2,/,/,
CCCCCCC(=O)Nc1nc(C)c(-c2csc(Nc3cc(Cl)ccc3C)n2)s1,96.5,-3.3,0.9,0.5,-5.1,38.5*,20.4,11.1*,
O=C(Nc1ccccc1C(=O)O)c1cc(S(=O)(=O)NCc2ccccc2)ccc1Cl,114.3,3.9,-0.1,0.7,9.4,49.0*,39.4*,6.5*,
COc1ccccc1-n1c(SCC(=O)O)nc2c(sc(=S)n2-c2ccc(Cl)c(C)c2)c1=O,102.9,-3.0,1.0,0.1,-5.6,66.2*,59.6*,23.8*,
CCCCC(=O)Nc1nc(C)c(-c2csc(Nc3cc(Cl)ccc3OC)n2)s1,105.4,2.8,-1.2,0.0,8.5,45.0*,22.9,13.1*,
SMILES,Pemphigus Ab inh,ADAM17 inh,MPTP inh,KLK7 zymogen act,ADAM10 inh,rCAG binder,rCAG binder conf,DNA CAG counter,others
CCOC(=O)N[C@@H](Cc1cccnc1)C(=O)N1CCC[C@H]1C(=O)NCCc1ccccc1Cl,/,0.4,/,0.4,7.1,1.1,/,/,
O=C(CCN1C(=O)/C(=C\c2cccs2)SC1=S)Nc1ccc(C(=O)O)cc1,110.0,-1.0,-1.4,0.0,0.4,54.8*,39.7*,11.0*,
COc1ccccc1CN1Cc2ccccc2Oc2ccccc2S1(=O)=O,/,3.9,/,0.1,7.4,3.1,/,/,
Cc1ccc(S(=O)(=O)N2[C@@H](c3ccc(C(C)(C)C)cc3)C(C(=O)O)=CC[C@H]2c2cccs2)cc1,109.5,-2.7,3.9,0.4,-6.5,81.5*,72.6*,34.3*,DNA CAG DR=9.49*
C[C@H]1COc2cc(Br)ccc2S(=O)(=O)N1Cc1cn(Cc2ccc(F)cc2)nn1,/,4.9,/,0.6,-0.2,2.7,/,/,
CCC(CC)C(=O)N(C)c1c(C)nc2c(OCc3ccc(Cl)cc3)cccn12,/,2.5,-0.2,0.2,5.0,3.2,/,/,
O=C(O)COc1ccc(/C=C2/SC(=S)N(Cc3ccccc3)C2=O)cc1,121.2,-0.5,-0.8,-0.1,13.8,75.8*,84.8*,51.6*,
